Hit rate of the full screen: of about 290,000 compounds, about 1,800 (0.62%) were called active. Many of the other results were omitted from the sample, so actives are more common in it than they were. Unmarked numbers belong to inactive results. Cut-off read from the data, not from the text of the source: active = inhibition above about 50%; inactive = the rest.

The nature of this test: inhibition of NOD2-driven NF-kB reporter – cell-based, luminescence, uHTS, HEK293 (AID 1566). The following applies: HEK293 NOD2/NF-kB luciferase reporter, at 4 µM, active compounds read high. On the technique in general: Reporter assays use an easily measured gene product as a stand-in for the process of interest.
As for `Cc1ccc(S(=O)(=O)Nc2ccccc2C(N)=O)cc1`, the inhibition (as a rule, the change of the read-out against control, counted positive when it falls) is 0.2%. In the case of `CC(=O)Nc1ccc(S(=O)(=O)N2CCN(CC(=O)NC3CCCC3)CC2)cc1`, the inhibition is -8.9%. Under `O=C(COc1ccc(Cl)cc1)NNC(=S)NCc1ccccc1` stands -20.7%; under `CC(=O)c1ccc(S(=O)(=O)N(C)C(C)CCc2ccco2)cc1` (stereo not drawn), 54.3% (active).

Consider `COc1ccc(OCCSc2nc(C)c(Cc3ccccc3)c(=O)[nH]2)cc1`, for which the inhibition is 25.5%. For the compound `Cn1c(=O)c2c(nc(CN3CCN(c4ccccc4F)CC3)n2CCN2CCOCC2)n(C)c1=O`, the inhibition is 9%. Then `Cc1oc2c(c1C(=O)O)C(=O)c1ccccc1C2=O`, with 19%; and `CCN(CC)c1nc(Nc2ccc([N+](=O)[O-])cc2)nc(N(CC)CC)n1`, with 15.7%. Then `CCOC(=O)C1CCN(C(=O)COC(=O)c2ccc(Br)o2)CC1`, with 20.2%. On to `COCCNC(=S)N1CCN(c2nc(-c3ccc(Cl)cc3)cs2)CC1`, for which the inhibition is 35.9%. Under `COc1ccc(C)cc1S(=O)(=O)N(CC(N)=O)Cc1ccccc1` stands -4.4%. Under `COc1ccccc1OCc1nnc(SCC(=O)N2CCCC2)o1` stands 4.2%.

As to `Cc1cccc(C2(c3cccc(C)c3)CC2C(=O)Nc2ccc([N+](=O)[O-])cc2O)c1` (stereo not drawn), the inhibition was 48.8%. With `Cc1oc(-c2ccc(Cl)cc2)nc1CN1CCCC(C(=O)N2CCN(C(=O)c3ccco3)CC2)C1` (stereo not drawn), the inhibition is 50% (active). Then `Cc1cc2c(c(=O)o1)C(C(C)C)C(C#N)=C(N)O2` (stereo not drawn), with 6.9%. For `O=C(COc1ccccc1)Nc1cc(C(F)(F)F)ccc1N1CCCC1`, the inhibition was 24.5%.

`Cc1onc(-c2ccccc2)c1C(=O)N1CCOC12CCN(c1cccc(F)n1)CC2`: the inhibition is 14.4%. Take `Cc1ccc(SCC2(O)CCN(S(=O)(=O)c3ccc(Cl)cc3)CC2)cc1`: the inhibition is 17.7%. Then `Cc1cccc(N2CCN(C(=O)C3CCCCC3)CC2)c1C`, with -34.8%; and `CN1CCN(c2ccc(-c3ccc4ccccc4n3)cc2)CC1`, with 79.9% (active); and `O=C(COc1ccc(Cl)cc1Cl)Nc1ccccc1NS(=O)(=O)c1cccs1`, with 25.1%.

Turning to `COc1ccccc1CN1CCNC(=O)C1CC(=O)NCCCN1CCCC1=O` (stereo not drawn), the inhibition is -4.3%. Regarding `CCN(CC)S(=O)(=O)c1cccc(C(=O)N[C@@H](C)c2nc3ccccc3[nH]2)c1`, the inhibition is 11.7%. Then `Cc1c(OCC(=O)NC(Cc2ccc(Cl)cc2)C(=O)O)ccc2c3c(c(=O)oc12)CCCC3` (stereo not drawn), with 7.1%. On to `COc1ccc(-c2noc(CCC(=O)O)n2)cc1`, for which the inhibition was 11.3%. With `CC1(C)Cc2c(ccc3ccccc23)C2=C(C(=O)N3CCCC3)C(=O)C(=O)N21`, the inhibition was 52.7% (active).

Turning to `O=C(Nc1ccc(O)c(C(=O)O)c1)Oc1ccccc1`, the inhibition is 8.6%. Then `O=C(NCc1ccccc1Cl)C1CCCN(c2ncnc3c2nc2n3CCCCC2)C1` (stereo not drawn), with 18.9%; and `O=[N+]([O-])c1cc(Cc2ccccc2)cc(C=Nc2ccc(N3CCOCC3)cc2)c1O`, with 11.1%; and `CC(=O)Nc1ccc(NC(=O)CN(C)S(=O)(=O)c2ccc3ccccc3c2)cc1`, with -3.2%. In the case of `O=C(CN1CCOCC1)N1CCc2ccccc2C(c2ccccc2)C1` (stereo not drawn), the inhibition was 17%.

With `CCCCCCCCCc1nc2sc3c(c2c(=O)n1NC(=O)c1ccc([N+](=O)[O-])cc1)CC(C)(C)OC3`, the inhibition is 57% (active). For the compound `CCn1c(=O)cc(OCC(=O)N2CCc3ccccc32)c2ccccc21`, the inhibition was 17.9%. Under `CC1CC(C)CN(C(=O)c2nn(C)c3c2CSc2ccccc2-3)C1` (stereo not drawn) stands 51.5% (active). Then `N#Cc1c2n(c3c(=O)n(Cc4ccccc4Cl)cnc13)CCCCC2`, with 16.9%. As for `O=C(O)c1ccccc1C(=O)c1ccc(-c2ccccc2)cc1`, the inhibition is 64.3% (active). Regarding `O=C(CC1C(=O)NCCN1Cc1ccccc1)NCCCOc1cccnc1` (stereo not drawn), the inhibition is 9.1%. Under `COc1cc(/C=N/N2CCN(Cc3ccc(C)cc3)CC2)cc(OC)c1O` stands 2.5%.

Consider `COc1cccc(C2CNC3(CCCC(C)C3)c3[nH]c4ccccc4c32)c1OC` (stereo not drawn), for which the inhibition was -9%.

Consider `Nc1c(NCc2ccccc2F)c(=O)[nH]c(=O)n1Cc1ccccc1`, for which the inhibition is -4.5%. Turning to `O=C(NCc1ccon1)C1CCC(=O)N(CCc2ccc(Cl)cc2)C1` (stereo not drawn), the inhibition was 6.3%. For `OCCNc1nc(C2CC2)nc2c1nnn2Cc1ccccc1Cl`, the inhibition is 3.7%. As for `O=C(Nc1ccc2c(c1)OCO2)C1CCN(Cc2cc3c(cc2O)OCO3)CC1`, the inhibition is 1.5%. Under `COc1ccc(NC(C)=O)cc1S(=O)(=O)NC(Cc1ccccc1)C(=O)O` (stereo not drawn) stands -25.7%; under `Oc1ccc(N=Nc2ccc3c(c2)OCCO3)c(O)c1`, -142%. With `COc1cc(/C=C2\SC(=O)N(CCN)C2=O)ccc1OS(=O)(=O)c1cc(C)ccc1C`, the inhibition was -1.9%.

Regarding `C=CCn1c(-c2cccn(Cc3ccc(Cl)cc3)c2=O)n[nH]c1=S`, the inhibition was 50.3% (active). Then `CCOc1ccccc1C(=O)OCC(=O)NCCNC(=O)COC(=O)c1ccccc1OCC`, with -4.3%; and `CC(C)c1ccc(C(C(=O)NC2CCCC2)N(C(=O)c2csnn2)C2CC2)cc1` (stereo not drawn), with 12.1%. In the case of `CCOC(=O)C1CCN(S(=O)(=O)c2c(C)n(C)c(=O)n(C)c2=O)CC1`, the inhibition is -0.5%. Under `CCc1nc2ccccc2c(C(=O)OCC(=O)Nc2ccc(S(=O)(=O)N3CCOCC3)cc2)c1C` stands -9%; under `O=C(COc1cccc(Cl)c1)Nc1nc(-c2ccc(S(=O)(=O)N3CCOCC3)cc2)cs1`, -0.1%; under `O=C(NCCc1ccc(C(F)(F)F)cc1)C1CCC(=O)N(CCc2cccc(F)c2)C1` (stereo not drawn), -4.6%. Then `Cc1ccc(C2(c3ccc(C)cc3)CC2C(=O)Nc2ccc([N+](=O)[O-])cc2O)cc1` (stereo not drawn), with 52.6% (active). Then `N#CC(c1nc2ccccc2nc1N1CCCC1)S(=O)(=O)c1ccccc1` (stereo not drawn), with -3.3%; and `Cc1cc(C)c2c(N)c(C(=O)Nc3ncc(C)s3)sc2n1`, with 62% (active); and `OCCN1CCN(Cc2cc(Cl)c3cccnc3c2O)CC1`, with -47.1%. With `Cn1c(=O)c(C(=O)Nc2cnccn2)c(O)c2ccccc21`, the inhibition is -39.4%. On to `COc1cc(C(=O)NCc2ccc(-c3nc4ccccc4s3)cc2)cc(OC)c1OC`, for which the inhibition is -72.3%. Under `COc1ccc(NC(=O)CCn2c(=O)c3cccn3c3ccccc32)c(OC)c1` stands 38.3%; under `Cc1cc(C(=O)COC(=O)C2CC2)c(C)n1-c1ccc(F)cc1`, 60.3% (active); under `Cc1nc2cc(-c3ccccc3)sc2c(=O)n1N`, 54.8% (active). Take `O=C(Nc1ccc(N2CCOCC2)cc1)c1cnsn1`: the inhibition is 52.4% (active). Then `O=c1cc(O)c2sc(Nc3cccc(C(F)(F)F)c3)nc2[nH]1`, with 16.5%.

On to `COc1ccc(Cn2c(C3CC3)nc3ccc(NC(=O)c4ccco4)cc3c2=O)cc1`, for which the inhibition is -43.8%. `Cc1cc(C(=O)COC(=O)c2ccc3c(c2)OCO3)c(C)n1Cc1cccs1`: the inhibition is -8.7%. Under `COc1cc(/C=C2\CC/C(=C\c3cc(OC)c(OC)c(OC)c3)C2=O)cc(OC)c1OC` stands -18.8%. Then `COC(=O)[C@H](C)NC(=O)NC1CCCc2ccccc21` (stereo partly drawn), with 3.2%.

`CC(C)c1ccc(C(C)NCCS(=O)(=O)c2ccc(Cl)cc2)cc1` (stereo not drawn): the inhibition was 14.9%.

Consider `O=[N+]([O-])c1cccc2ccc(/C=C/c3cccc(Br)c3)nc12`, for which the inhibition was -19%. Under `NC(=O)CN1CCN(CCN2C(=O)c3cccc4cccc(c34)C2=O)CC1` stands 1.7%; under `COc1cc2cc(CN(CCc3ccccc3C)C(=S)NCCCN3CCOCC3)c(=O)[nH]c2cc1OC`, 17.4%. Under `COc1cc(/C=C2/CC/C(=C/c3ccc(O)c(OC)c3)C2=O)ccc1O` stands -69.1%; under `Cc1ccc2[nH]c(=O)c3cc(C(=O)N(C)C4CCCCC4)sc3c2c1`, 56.8% (active); under `CCCn1cnnc1CNC(=O)C1CCC(=O)N(CCc2ccc(OC)cc2)C1` (stereo not drawn), -2.5%. `COc1ccc2cc(/C=C3\SC(=S)NC3=O)c(N3CCOCC3)nc2c1`: the inhibition was 42.8%.

Turning to `CCc1c(C)nc2c(C)cccc2c1SCCC#N`, the inhibition was 12.6%. `COC(=O)c1cccc(Cn2c(Cl)c(/C=N/Nc3ccccc3C)sc2=O)c1`: the inhibition is 10.1%. Then `Cc1cccc(C(=O)Nc2nnc(S(=O)(=O)N3CCC(C)CC3)s2)c1`, with -3.6%; and `O=C(OC1CCCCC1)c1ccc(NC(=O)c2ccco2)cc1`, with -39.4%.

Regarding `CCCn1c(=O)c(C(=O)Nc2c(C)n(C)n(-c3ccccc3)c2=O)c(O)c2ccccc21`, the inhibition is 0.6%.

For `CCCc1sc(N/N=C/c2ccccn2)nc1-c1ccc(Br)cc1`, the inhibition was -44.6%. Consider `Cc1ccccc1N=C1NC(=O)/C(=C/c2cccn2-c2cccc(C(=O)O)c2)S1`, for which the inhibition is 10.7%. Then `Cc1noc(C)c1C(=O)NCc1ccccc1`, with 16.6%; and `COc1ccccc1NC(=O)CSC1=NC(=O)C(Cc2ccccc2)C(=O)N1` (stereo not drawn), with -3%; and `COc1ccc(NC(=O)CS(=O)(=O)c2cn(CC(=O)N3CCCC3)c3ccccc23)c(OC)c1`, with -10.2%. Turning to `O=C(CCl)N(c1ccccc1)C1CCCCC1`, the inhibition is 52.5% (active). In the case of `COc1ccc(-c2noc(CN3CCOCC3)n2)cc1OC`, the inhibition was -8.7%. In the case of `CC(C)(C)c1ccc(S(=O)(=O)N2CCC(c3nc4ccc(Cl)cc4[nH]3)CC2)cc1`, the inhibition is -18.9%.

On to `CC(=O)Nc1ccc(NC(=O)CSc2nc3c([nH]c4ccccc43)c(=O)n2-c2ccccc2F)cc1`, for which the inhibition is 34.3%. As for `O=C(OCCCN1CCOCC1)c1ccc(O)c(O)c1`, the inhibition was 11.1%. In the case of `Cc1c(/C=N/NC(=O)c2ccc(O)cc2)c2ccccn2c1C(=O)c1ccc(F)cc1`, the inhibition is 7%. Turning to `COc1ccccc1NC(=O)c1cc2n(n1)C(C(F)(F)F)CC(c1ccc3c(c1)OCO3)N2` (stereo not drawn), the inhibition is 35.9%. For the compound `COc1cc(C(=O)Nc2sc3c(c2C(=O)O)CCC3)cc(OC)c1OC`, the inhibition was 23.1%.

On to `Cc1ccc(C(=O)N/N=C\c2ccc([N+](=O)[O-])o2)cn1`, for which the inhibition is 36%. Then `COC(=O)CSc1nnc(CNC(=O)c2ccc(S(=O)(=O)N3CCCCC3)cc2)n1C`, with 12.8%; and `COc1cccc(NC(=O)NC2CCCCC2C)c1` (stereo not drawn), with 0.4%; and `COc1ccc(-c2ncccc2O)cc1`, with -2.7%.
